17 compounds from PubChem BioAssay can be followed below.

Where “and” joins values, the source holds several entries; their conditions need not be identical. Identical values can stand only once. Calls of active or inactive are those of the source.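 The calls were made as follows, unless noted: active = compounds whose cell count with miR-34 switched on is under 0.7 times the count with it off; inactive = the rest.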

Assay [1] is described as follows: sensitizers of A549 cells to miR-34 induction, primary screen, imaging, A549 dox-inducible miR-34, nuclei and caspase counts (AID 1347080). The conditions noted are these: A549 miR-34 inducible, Hoechst nuclei count, 48 h.
The nature of assay [2]: survival rescue of mitochondrial mutant cells in low glucose, primary screen, MELAS cybrids, Rieske KO mouse fibroblasts, CellTiter-Glo (AID 1508586;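 active = mean z-score across replicates of 1.96 or higher in either the MELAS or the Rieske mutant cell line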;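 also: z relative to plate mean and SD of compound and empty wells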). A general note: ATP-based viability assays read luminescence as a measure of living cells.
Assay [3] deals with NAD(+) hydrolase SARM1 (Homo sapiens) (UniProt Q6SZW1). The assay can be described thus: SARM1 TIR NADase inhibitors, cell lysate, NAD-Glo luminescence (AID 1508614;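 active = compound whose remaining NAD level is above about 45 nM, limit read from the data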;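 also: higher remaining NAD means stronger inhibition of SARM1 NADase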). The conditions noted are these: SAM-TIR HEK293T lysate NADase, at 1 µM, stronger effect = higher value.
Chain of NAD(+) hydrolase SARM1 (Homo sapiens) (Q6SZW1 whole entry, looked up, the tested form may be a part): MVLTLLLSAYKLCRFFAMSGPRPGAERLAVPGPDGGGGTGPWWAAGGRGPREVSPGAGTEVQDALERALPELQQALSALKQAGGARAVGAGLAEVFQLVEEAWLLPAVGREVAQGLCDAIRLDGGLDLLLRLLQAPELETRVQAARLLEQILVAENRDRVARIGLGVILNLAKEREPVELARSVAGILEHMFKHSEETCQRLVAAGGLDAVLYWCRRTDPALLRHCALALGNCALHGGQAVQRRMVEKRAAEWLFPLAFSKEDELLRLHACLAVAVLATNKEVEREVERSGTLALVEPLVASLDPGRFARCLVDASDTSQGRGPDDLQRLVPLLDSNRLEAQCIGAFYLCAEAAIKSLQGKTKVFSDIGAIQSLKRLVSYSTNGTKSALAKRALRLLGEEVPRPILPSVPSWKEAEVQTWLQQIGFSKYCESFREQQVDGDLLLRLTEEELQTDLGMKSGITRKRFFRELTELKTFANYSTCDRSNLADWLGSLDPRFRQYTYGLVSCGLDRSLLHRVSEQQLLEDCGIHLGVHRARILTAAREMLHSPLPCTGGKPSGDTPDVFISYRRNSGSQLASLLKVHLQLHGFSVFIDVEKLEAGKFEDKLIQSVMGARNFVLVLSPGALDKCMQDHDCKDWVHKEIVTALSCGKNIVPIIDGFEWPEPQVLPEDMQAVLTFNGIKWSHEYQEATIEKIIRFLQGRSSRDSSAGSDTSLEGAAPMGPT
Assay [4] deals with Mitogen-activated protein kinase 7 (Homo sapiens) (UniProt Q13164). The assay can be described thus: ERK5 transactivation activators in reporter cells, primary screen, cell-based, HTS (AID 1508626;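 active = luciferase signal above three times the same-plate solvent-only control wells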;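 also: luciferase driven by Gal4-ERK5 fusion binding five Gal4 sites before minimal TATA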). The conditions noted are these: HeLa Gal4-ERK5 transactivation, 18 h, at 5 µM, stronger effect = higher value.
Chain of Mitogen-activated protein kinase 7 (Homo sapiens) (Q13164 whole entry, looked up, the tested form may be a part): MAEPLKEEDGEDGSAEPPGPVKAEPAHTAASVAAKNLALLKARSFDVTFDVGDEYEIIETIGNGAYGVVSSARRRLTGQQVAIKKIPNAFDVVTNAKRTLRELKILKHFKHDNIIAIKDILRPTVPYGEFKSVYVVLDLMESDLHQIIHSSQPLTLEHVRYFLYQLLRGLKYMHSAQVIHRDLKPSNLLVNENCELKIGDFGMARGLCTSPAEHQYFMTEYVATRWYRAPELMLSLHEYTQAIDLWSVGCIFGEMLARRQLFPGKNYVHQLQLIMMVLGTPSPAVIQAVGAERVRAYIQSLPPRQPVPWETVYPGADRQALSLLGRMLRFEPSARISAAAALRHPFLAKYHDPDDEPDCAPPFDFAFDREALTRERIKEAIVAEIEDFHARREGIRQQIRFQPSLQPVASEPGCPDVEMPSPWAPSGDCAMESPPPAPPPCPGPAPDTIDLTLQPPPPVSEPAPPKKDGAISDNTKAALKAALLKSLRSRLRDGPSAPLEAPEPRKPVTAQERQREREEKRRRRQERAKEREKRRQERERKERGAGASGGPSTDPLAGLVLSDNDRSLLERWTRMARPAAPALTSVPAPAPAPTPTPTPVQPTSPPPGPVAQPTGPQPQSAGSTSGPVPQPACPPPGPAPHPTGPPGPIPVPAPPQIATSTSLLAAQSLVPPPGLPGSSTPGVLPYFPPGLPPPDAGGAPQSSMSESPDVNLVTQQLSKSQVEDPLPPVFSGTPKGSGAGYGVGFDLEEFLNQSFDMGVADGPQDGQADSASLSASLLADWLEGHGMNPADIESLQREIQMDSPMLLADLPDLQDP
Assay [5] can be described thus: viability rescue of complex I mutant cybrids, primary screen, cell-based, galactose medium, ATP luminescence (AID 1645843;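 active = z-score of at least 1.8 in each of two replicates, scored against plate mean and spread of sample wells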;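 also: positive z means more ATP and so rescue of galactose-driven cybrid death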). The note with it: complex I mutant cybrid cells, 72 h, stronger effect = higher value.
[6] abbreviates: stronger effect = lower value, cell number ratio, induced over uninduced.
Setting [7] is: measured here: relative caspase fold change +Dox/-Dox.
[8] abbreviates: measured here: total cells with miR-34 induction, stronger effect = lower value.
The mark [9] stands for this setting: measured here: total cells without miR-34 induction.
The mark [10] stands for this setting: MELAS cybrid survival, CellTiter-Glo 48 h, stronger effect = higher value.
Where [11] appears, read: Rieske KO mouse fibroblast survival, CellTiter-Glo 72 h.

For `O=C(O)c1ccccc1OP(=O)(O)O`, the fold change in assay [1] (setting [6]) was 0.878 (inactive); in assay [1] (setting [7]), 1.05. The cell count in assay [1] (setting [8]) amounted to 9100; in assay [1] (setting [9]), 10400. The z-score in assay [2] (setting [10]) is 0.629 (inactive); in assay [2] (setting [11]) it was -0.238. Further, the remaining NAD in assay [3] was 10 nM (inactive). Besides, in assay [4], the luciferase signal was 60 AU (inactive).
Take `CC(C)N=C(N)/N=C(\N)Nc1ccc(Cl)cc1`: the fold change was 0.874 (inactive) and 0.829 (inactive) in assay [1] (setting [6]); 0.463 and 3.03 in assay [1] (setting [7]). For the same compound, the cell count was 7740 and 10800 in assay [1] (setting [8]); 8860 and 13000 in assay [1] (setting [9]). The values for the z-score in assay [2] (setting [10]) and in assay [2] (setting [11]) were -1.19 (inactive) and 0.61, respectively. Besides, the remaining NAD in assay [3] was 10 nM (inactive). For the same compound, in assay [4], the luciferase signal was 84 AU (inactive).
Consider `N=C(N)N`, for which the fold change in assay [1] (setting [6]) was 0.954 (inactive) and 0.99 (inactive); in assay [1] (setting [7]), 0.786 and 0.574. In addition, the cell count in assay [1] (setting [8]) is 8580 and 8630; in assay [1] (setting [9]) it was 9000 and 8720. The z-score in assay [2] (setting [10]) was -0.279 (inactive); in assay [2] (setting [11]), -0.172. The remaining NAD in assay [3] is 10 nM (inactive). Besides, the luciferase signal in assay [4] was 44 AU (inactive).
Consider `Cc1[nH]c(C)c(Cl)c(=O)c1Cl`, for which the fold change in assay [1] (setting [6]) was 0.869 (inactive) and 0.865 (inactive); in assay [1] (setting [7]), 4.77 and 1.49. Besides, the cell count in assay [1] (setting [8]) is 11500 and 9370; in assay [1] (setting [9]) it was 13300 and 10800. Further, the z-score in assay [2] (setting [10]) was -1.24 (inactive); in assay [2] (setting [11]), -1.35; in assay [5], 0.41 (inactive). Also, the remaining NAD in assay [3] was 10 nM (inactive). The luciferase signal in assay [4] is 48 AU (inactive).
On to `CCOC(=O)NNc1nncc2ccccc12`, for which the fold change was 0.882 (inactive) in assay [1] (setting [6]) and 0.778 in assay [1] (setting [7]). In addition, the cell count in assay [1] (setting [8]) came to 8120; in assay [1] (setting [9]), 9200. Moreover, the results for the z-score in assay [2] (setting [10]) and in assay [2] (setting [11]) were -0.647 (inactive) and -0.171, respectively. Moreover, the remaining NAD in assay [3] was 10 nM (inactive). Moreover, the luciferase signal in assay [4] is 36 AU (inactive).
In the case of `COc1cc(NS(=O)(=O)c2ccc(N)cc2)ncn1`, the fold change in assay [1] (setting [6]) was 0.902 (inactive) and 0.903 (inactive); in assay [1] (setting [7]), 1.06 and 3.99. The cell count in assay [1] (setting [8]) was 9390 and 12000; in assay [1] (setting [9]) it was 10400 and 13300. Moreover, the z-score was 0.538 (inactive) in assay [2] (setting [10]) and 0.095 in assay [2] (setting [11]). Also, the remaining NAD in assay [3] is 10 nM (inactive). The luciferase signal in assay [4] is 44 AU (inactive).
In the case of `C[C@]12CCC(=O)C=C1C=C[C@@H]1[C@@H]2CC[C@@]2(C)[C@H]1CC[C@@]21CCC(=O)O1`, the fold change in assay [1] (setting [6]) was 0.826 (inactive); in assay [1] (setting [7]), 1.19. The cell count in assay [1] (setting [8]) amounted to 8530; in assay [1] (setting [9]), 10300. In addition, the z-score in assay [2] (setting [10]) is -0.57 (inactive) and -0.163 (inactive); in assay [2] (setting [11]), -0.749 and -0.289; in assay [5], -0.645 (inactive). For the same compound, in assay [3], the remaining NAD was 10 nM (inactive). In assay [4], the luciferase signal was 40 AU (inactive).
On to `CCN(CC)C(=O)N1CCN(C)CC1`, for which the fold change is 0.919 (inactive) and 0.923 (inactive) and 0.836 (inactive) in assay [1] (setting [6]); 1.19 and 0.187 and 0.88 in assay [1] (setting [7]). Besides, the cell count in assay [1] (setting [8]) is 8740 and 9030 and 11300; in assay [1] (setting [9]), 9520 and 9780 and 13500. The z-score was 0.833 (inactive) and 0.0717 (inactive) in assay [2] (setting [10]); -0.23 and -0.00609 in assay [2] (setting [11]); 0.74 (inactive) in assay [5]. In addition, in assay [3], the remaining NAD is 10 nM (inactive). Besides, the luciferase signal in assay [4] is 60 AU (inactive).
With `CCC(=O)c1c(O)cc(O)cc1O`, the values for the fold change in assay [1] (setting [6]) and in assay [1] (setting [7]) were 0.895 (inactive) and 0.888, respectively. The figures for the cell count in assay [1] (setting [8]) and in assay [1] (setting [9]) were 7860 and 8770, respectively. The z-score is -0.229 (inactive) in assay [2] (setting [10]) and -0.146 in assay [2] (setting [11]). In addition, in assay [3], the remaining NAD is 10 nM (inactive). Besides, in assay [4], the luciferase signal was 60 AU (inactive).
In the case of `CCCCOc1ccc(C(=O)CCN2CCCCC2)cc1`, the fold change was 0.869 (inactive) and 0.898 (inactive) and 0.904 (inactive) in assay [1] (setting [6]); 1.13 and 0.697 and 1.7 in assay [1] (setting [7]). The cell count is 8270 and 5950 and 11300 in assay [1] (setting [8]); 9520 and 6630 and 12500 in assay [1] (setting [9]). In addition, the z-score in assay [2] (setting [10]) was -0.438 (inactive) and 1.08 (inactive); in assay [2] (setting [11]), 0.0294 and 0.0562. The remaining NAD in assay [3] is 10 nM (inactive). In addition, the luciferase signal in assay [4] is 40 AU (inactive).
In the case of `Oc1c(Br)cc(Br)c2cccnc12`, the fold change in assay [1] (setting [6]) is 0.97 (inactive); in assay [1] (setting [7]), 0.803. Further, the cell count in assay [1] (setting [8]) came out at 7880; in assay [1] (setting [9]), 8120. Besides, the z-score is -0.25 (inactive) in assay [2] (setting [10]) and -0.139 in assay [2] (setting [11]). The remaining NAD in assay [3] is 10 nM (inactive). Moreover, the luciferase signal in assay [4] was 88 AU (inactive).
In the case of `O=C(COc1ccc(Cl)cc1)N1CCN(Cc2ccc3c(c2)OCO3)CC1`, the figures for the fold change in assay [1] (setting [6]) and in assay [1] (setting [7]) were 0.875 (inactive) and 1.39, respectively. For the same compound, the figures for the cell count in assay [1] (setting [8]) and in assay [1] (setting [9]) were 8260 and 9440, respectively. In addition, the z-score in assay [2] (setting [10]) is 0.452 (inactive); in assay [2] (setting [11]), 0.138. The remaining NAD in assay [3] was 10 nM (inactive). Further, the luciferase signal in assay [4] was 84 AU (inactive).
For `Cc1c(N(C)CS(=O)(=O)O)c(=O)n(-c2ccccc2)n1C`, the fold change was 0.886 (inactive) and 0.92 (inactive) in assay [1] (setting [6]); 1.09 and 6.36 in assay [1] (setting [7]). Besides, the cell count in assay [1] (setting [8]) is 8550 and 11500; in assay [1] (setting [9]) it was 9640 and 12500. The figures for the z-score in assay [2] (setting [10]) and in assay [2] (setting [11]) were -1.12 (inactive) and -0.298, respectively. Besides, the remaining NAD in assay [3] is 10 nM (inactive). Also, the luciferase signal in assay [4] is 40 AU (inactive).
As to `CC1(C)O[C@@H]2C[C@H]3[C@@H]4C[C@H](F)C5=CC(=O)CC[C@]5(C)[C@H]4[C@@H](O)C[C@]3(C)[C@]2(C(=O)CO)O1`, the fold change is 0.775 (inactive) in assay [1] (setting [6]) and 0.796 in assay [1] (setting [7]). In addition, the cell count in assay [1] (setting [8]) was 4730; in assay [1] (setting [9]), 6100. The z-score is -0.21 (inactive) in assay [2] (setting [10]) and 0.615 in assay [2] (setting [11]). Besides, in assay [3], the remaining NAD is 10 nM (inactive). Besides, the luciferase signal in assay [4] is 228 AU (inactive).
On to `O=C1c2c(O)cccc2Cc2cccc(O)c21`, for which the fold change was 0.891 (inactive) in assay [1] (setting [6]) and 1.8 in assay [1] (setting [7]). In addition, the cell count in assay [1] (setting [8]) came out at 11600; in assay [1] (setting [9]), 13000. In addition, the z-score in assay [2] (setting [10]) is 0.308 (inactive); in assay [2] (setting [11]) it was 0.465. Besides, in assay [3], the remaining NAD was 10 nM (inactive). Moreover, in assay [4], the luciferase signal was 180 AU (inactive).
With `CN1CCC(=C2c3ccccc3Sc3ccccc32)CC1`, the values for the fold change in assay [1] (setting [6]) and in assay [1] (setting [7]) were 0.873 (inactive) and 1.16, respectively. The cell count in assay [1] (setting [8]) was found to be 7410; in assay [1] (setting [9]) it was 8480. In addition, the z-score in assay [2] (setting [10]) is 0.363 (inactive); in assay [2] (setting [11]) it was 0.395. The remaining NAD in assay [3] is 83 nM (active). Further, the luciferase signal in assay [4] is 64 AU (inactive).
Turning to `Nc1ccc(C(=O)NCC(=O)O)cc1`, the fold change in assay [1] (setting [6]) is 0.905 (inactive) and 0.867 (inactive) and 0.907 (inactive); in assay [1] (setting [7]) it was 1.12 and 0.765 and 3.35. In addition, the cell count is 9600 and 8480 and 12000 in assay [1] (setting [8]); 10600 and 9780 and 13300 in assay [1] (setting [9]). Also, the z-score is -0.372 (inactive) and 0.514 (inactive) in assay [2] (setting [10]); -0.0832 and -0.331 in assay [2] (setting [11]). Moreover, the remaining NAD in assay [3] was 10 nM (inactive). Further, the luciferase signal in assay [4] was 20 AU (inactive).
